Where “and” joins values, the source holds several entries; their conditions need not be identical. Equal values may be shown once. Inconclusive results are not listed. A call without a number means that no potency is given here. Where a structure was tested more than once in an assay, its records may differ in their call. Calls of active or inactive are those of the source. Unless noted, calls follow the shape of the dose curve; as a rule, active = well fitted curve in the direction sought with a large enough effect in the repeat runs; inconclusive = weak or mixed curves; inactive = no such curve, though single readings can be large; an effect the other way counts as inactive or inconclusive.
Experiments:
[1] = qHTS assay to identify small molecule agonists of the estrogen receptor alpha (ER-alpha) signaling pathway in the presence of an antagonist - cell viability counter screen (AID 1259386);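 also: series mostly up to about 92 µM; cells exposed to compounds for 22 h at 37 °C before the viability read; nearly all actives have a fitted effect of over 30% in size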
Outline: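 The test measures whether compounds kill ER-alpha reporter cells (VM7Luc4E2) under antagonist co-treatment (ICI-182,780, 10.0nM). Fluorescence from CellTiter-Fluor is read after a 22hr exposure.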

[2] = target: Progesterone receptor (Homo sapiens) (UniProt P06401); experiment: qHTS assay to identify small molecule agonists of the progesterone receptor (PR) signaling pathway (AID 1346784; calls by dose curve; also: nearly all actives have a fitted effect of over 30% in size; also: potency is read from the fitted curve at half-maximal effect)
Outline: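 Fluorescence from LiveBLAzer B/G FRET substrate cleavage (2 hr, RT) reported PR activation in PR-UAS-bla HEK 293T cells treated 16 hr at 37C/5% CO2 with compounds; medium contained 2% charcoal-stripped FBS.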

[3] = target: Progesterone receptor (Homo sapiens) (UniProt P06401); experiment: qHTS assay to identify small molecule antagonists of the progesterone receptor (PR) signaling pathway (AID 1346795; active = well fitted inhibition curve with a large enough effect in the signal ratio in the repeat runs, not every such curve was filed as active; the % refers to the signal ratio)
Outline: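 Fluorescence intensity measured 2 hr after adding beta-lactamase FRET substrate to PR-UAS-bla HEK293T cells that had been co-treated 16 hr with compound and 1 nM R5020 (final concentration) in 2% charcoal-stripped FBS.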

[4] = qHTS assay to identify small molecule antagonists of the progesterone receptor (PR) signaling pathway - cell viability counter screen (AID 1346798); also: series mostly up to about 92 µM; nearly all actives have a fitted effect of over 50% in size
Outline: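 CellTiter-Glo luminescence; PR-UAS-bla HEK293T, 3,000 cells/well; compound + R5020, 16 hr, 37C/5% CO2; 30 min RT before read.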

[5] = qHTS assay to identify small molecule agonists of the progesterone receptor (PR) signaling pathway - cell viability counter screen (AID 1346799; calls by dose curve; also: nearly all actives have a fitted effect of over 45% in size)
Outline: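 In parallel with the beta-lactamase readout, cytotoxicity toward PR-UAS-bla HEK293T cells was measured by CellTiter-Glo luminescence following 16 hr compound incubation in 2% charcoal-stripped FBS medium.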

[6] = qHTS assay to identify small molecule antagonists of the TGF-beta/Smad signaling pathway - cell viability counter screen (AID 1346824); also: nearly all actives have a fitted effect of over 50% in size
Outline: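 Cytotoxicity counter-screen run in the same wells as the beta-lactamase Smad reporter read: CellTiter-Glo luminescence after 30 min at room temperature. HEK 293T SBE-bla cells had 5 hr compound exposure at 37 C with TGF-beta1 (0.25 ng/mL stock).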

[7] = qHTS assay to identify small molecule agonists of the TGF-beta/Smad signaling pathway - cell viability counter screen (AID 1346829); also: top concentration of the series differs between compounds; nearly all actives have a fitted effect of over 45% in size
Outline: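 Here the cytotoxicity of library compounds is measured in SBE-bla HEK 293T cells treated for 5 hr, using CellTiter-Glo added to wells already read for the beta-lactamase reporter.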

[8] = qHTS assay to identify small molecule agonists of the TGF-beta/Smad signaling pathway (AID 1346859; active = well fitted activation curve with a large enough effect in the signal ratio in the repeat runs, not every such curve was filed as active; the % refers to the signal ratio; also: series mostly up to about 77 µM)
Outline: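 After overnight seeding, SBE-bla HEK 293T cells are dosed with compounds in DMSO and kept 5 hr at 37 C, 5% CO2. LiveBLAzer-type FRET substrate is then applied for 2 hr at room temperature.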

[9] = target: Thyrotropin-releasing hormone receptor (Homo sapiens) (UniProt P34981); experiment: qHTS assay to identify small molecule agonists of the thyrotropin-releasing hormone receptor (TRHR) signaling pathway (AID 1346891; calls by dose curve;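 also: HEK293 cells expressing TRHR with calcium dye readout; series mostly up to about 58 µM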)
Outline: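 Compounds were tested as agonists at 15 concentrations, in triplicate, on TRHR-Hek293 cells; calcium-sensitive dye fluorescence was recorded for 3 min following addition.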

[10] = Human pregnane X receptor (PXR) small molecule agonists, qHTS cell viability counter screen (AID 1346977); also: nearly all actives have a fitted effect of over 50% in size; also: potency is read from the fitted curve at half-maximal effect
Outline: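 Viability counter screen: CellTiter-Fluor signal in PXR-Luc HepG2 cells, 24hr compound exposure, 37C, 5% CO2.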

[11] = Caspase-3/7 induction in HepG2 cells by small molecules, qHTS assay (AID 1346978); also: nearly all actives have a fitted effect of over 15% in size
Outline: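 Caspase-3/7 induction was measured by Caspase-Glo 3/7 luminescence (30 min, room temperature) after a 17 hr compound exposure of wild-type HepG2 cells seeded at 2,000 per well and pre-incubated 5 hr.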

[12] = Caspase-3/7 induction in CHO-K1 cells by small molecules, qHTS cell viability counter screen (AID 1346979); also: nearly all actives have a fitted effect of over 35% in size; also: potency is read from the fitted curve at half-maximal effect
Outline: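 Viability readout by fluorescence (CellTiter-Fluor) on wild-type CHO-K1 cells exposed for 16hr at 37C and 5% CO2 to compounds delivered in DMSO; reagent incubated 1hr before reading.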

[13] = Caspase-3/7 induction in CHO-K1 cells by small molecules, qHTS assay (AID 1346980); also: nearly all actives have a fitted effect of over 15% in size
Outline: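 Luminescent Caspase-Glo 3/7 read (30min, room temperature) quantified apoptosis induction. Cells were wild-type CHO-K1, treated with compound for 17hr at 37 C and 5% CO2.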

[14] = Caspase-3/7 induction in HepG2 cells by small molecules, qHTS cell viability counter screen (AID 1346981); also: series mostly up to about 92 µM; nearly all actives have a fitted effect of over 30% in size
Outline: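 Treatment of HepG2 cells with DMSO-delivered compounds ran 16 hr at 37 C following a 5-hr pre-incubation of 2,000 cells/well. CellTiter-Fluor fluorescence, read after 1 hr, served as the viability measure in a qHTS format.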

[15] = target: Nuclear receptor subfamily 1 group I member 2 (Homo sapiens) (UniProt O75469); experiment: Human pregnane X receptor (PXR) small molecule agonists, qHTS assay (AID 1346982); also: nearly all actives have a fitted effect of over 35% in size; also: potency is read from the fitted curve at half-maximal effect
Outline: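 Stable HepG2 line reporting PXR-mediated CYP3A4 expression via luciferase. Treatment: 24 hr with compounds in DMSO at 37 C. Detection: ONE-Glo luminescence.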

[16] = target: Acetylcholinesterase (Homo sapiens) (UniProt P22303); experiment: Acetylcholinesterase (AChE) small molecule antagonists: colormetric cell-based qHTS assay (AID 1347395; calls by dose curve; also: nearly all actives have a fitted effect of over 30% in size; also: potency is read from the fitted curve at half-maximal effect)
Outline: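 Homogeneous whole-cell format. SH-SY5Y cells seeded overnight, dosed with compound (30 min, 37 C, 5% CO2), then given DTNB/acetylthiocholine cocktail for 90 min at 37 C; colorimetric signal.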

[17] = target: Acetylcholinesterase (Homo sapiens) (UniProt P22303); experiment: Acetylcholinesterase (AChE) small molecule antagonists: enzyme-based qHTS assay (AID 1347397; calls by dose curve; also: nearly all actives have a fitted effect of over 55% in size; also: potency is read from the fitted curve at half-maximal effect); details: Potency: AChE enzyme activity inhibition
Outline: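 Colorimetric DTNB readout of acetylthiocholine hydrolysis, 10 min at room temperature, after 30 min room-temperature exposure of 50 mU/mL recombinant human enzyme to compound; DMSO vehicle control.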

[18] = target: Thyrotropin-releasing hormone receptor (Homo sapiens) (UniProt P34981); experiment: qHTS assay to identify small molecule antagonists of the thyrotropin-releasing hormone receptor (TRHR) signaling pathway (AID 1346877; active = well fitted inhibition curve with a large enough effect in the repeat runs, not every such curve was filed as active; also: series mostly up to about 51 µM)
Outline: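 Overnight-plated (18 h, 37 °C) HEK293 cells expressing TRHR were dye-loaded 2 h, treated with compound, then stimulated with TRH at 1 nM final. Fluorescence intensity was captured every second for 3 min.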

[19] = target: Nuclear receptor subfamily 1 group I member 2 (Rattus norvegicus) (UniProt Q9R1A7); experiment: Rat pregnane X receptor (rPXR) activation by small molecules, qHTS assay (AID 1346983); details: rPXR luciferase reporter cells, One-Glo luminescence, 24 h; max activation: stronger effect = higher value; also: nearly all actives have a fitted effect of over 20% in size
Outline: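 Luminescent readout (One-Glo luciferase, 30 min room temperature) followed 24 hr compound treatment at 37 C of rPXR cells plated 2,000 per well and preincubated 5hr; qHTS format with compounds delivered in DMSO.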

[20] = target: Nuclear receptor subfamily 1 group I member 2 (Homo sapiens) (UniProt O75469); experiment: Human pregnane X receptor (PXR) activation by small molecules, qHTS assay (AID 1346985); also: nearly all actives have a fitted effect of over 40% in size
Outline: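 DPX-2 cells (HepG2 co-transfected with a PXR response element and a CYP3A4-promoter luciferase construct) were seeded at 2,000 per well, rested 5 hr at 37C, then exposed to DMSO-dissolved compounds for 24 hr. Activation was read as luciferase luminescence.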

Chain of Progesterone receptor (Homo sapiens) (P06401 whole entry, looked up): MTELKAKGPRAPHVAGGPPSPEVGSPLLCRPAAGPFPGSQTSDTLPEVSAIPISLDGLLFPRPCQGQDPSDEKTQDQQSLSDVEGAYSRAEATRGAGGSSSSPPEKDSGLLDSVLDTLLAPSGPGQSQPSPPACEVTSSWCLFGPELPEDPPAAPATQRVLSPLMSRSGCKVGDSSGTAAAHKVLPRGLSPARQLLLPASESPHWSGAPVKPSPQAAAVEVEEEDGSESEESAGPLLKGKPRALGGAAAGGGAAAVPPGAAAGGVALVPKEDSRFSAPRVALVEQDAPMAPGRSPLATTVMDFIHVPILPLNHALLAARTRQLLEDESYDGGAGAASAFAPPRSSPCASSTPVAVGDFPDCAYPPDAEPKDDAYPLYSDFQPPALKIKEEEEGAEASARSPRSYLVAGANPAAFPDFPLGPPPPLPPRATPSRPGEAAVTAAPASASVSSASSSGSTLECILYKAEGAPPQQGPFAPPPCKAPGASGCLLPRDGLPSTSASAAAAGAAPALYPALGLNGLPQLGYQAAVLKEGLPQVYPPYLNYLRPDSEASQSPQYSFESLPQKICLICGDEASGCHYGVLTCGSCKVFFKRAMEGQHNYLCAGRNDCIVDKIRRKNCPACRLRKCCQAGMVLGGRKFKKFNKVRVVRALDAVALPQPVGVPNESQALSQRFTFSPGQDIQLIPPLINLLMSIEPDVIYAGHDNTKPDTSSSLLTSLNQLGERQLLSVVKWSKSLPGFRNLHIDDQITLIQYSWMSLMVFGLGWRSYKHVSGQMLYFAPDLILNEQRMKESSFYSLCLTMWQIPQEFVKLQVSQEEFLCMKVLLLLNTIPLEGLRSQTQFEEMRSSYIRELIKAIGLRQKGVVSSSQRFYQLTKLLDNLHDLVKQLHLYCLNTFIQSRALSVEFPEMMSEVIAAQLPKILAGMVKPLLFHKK
Chain of Thyrotropin-releasing hormone receptor (Homo sapiens) (P34981 whole entry, looked up): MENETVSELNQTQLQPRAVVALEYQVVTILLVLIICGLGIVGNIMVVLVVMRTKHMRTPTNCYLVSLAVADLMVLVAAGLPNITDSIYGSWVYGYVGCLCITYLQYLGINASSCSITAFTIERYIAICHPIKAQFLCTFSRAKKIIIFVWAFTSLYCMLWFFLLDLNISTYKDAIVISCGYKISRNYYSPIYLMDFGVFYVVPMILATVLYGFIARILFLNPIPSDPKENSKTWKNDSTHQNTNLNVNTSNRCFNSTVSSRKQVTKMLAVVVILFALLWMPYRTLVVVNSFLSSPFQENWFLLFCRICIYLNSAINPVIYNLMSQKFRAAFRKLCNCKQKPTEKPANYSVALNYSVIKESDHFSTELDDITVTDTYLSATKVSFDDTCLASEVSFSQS
Chain of Nuclear receptor subfamily 1 group I member 2 (Homo sapiens) (O75469 whole entry, looked up): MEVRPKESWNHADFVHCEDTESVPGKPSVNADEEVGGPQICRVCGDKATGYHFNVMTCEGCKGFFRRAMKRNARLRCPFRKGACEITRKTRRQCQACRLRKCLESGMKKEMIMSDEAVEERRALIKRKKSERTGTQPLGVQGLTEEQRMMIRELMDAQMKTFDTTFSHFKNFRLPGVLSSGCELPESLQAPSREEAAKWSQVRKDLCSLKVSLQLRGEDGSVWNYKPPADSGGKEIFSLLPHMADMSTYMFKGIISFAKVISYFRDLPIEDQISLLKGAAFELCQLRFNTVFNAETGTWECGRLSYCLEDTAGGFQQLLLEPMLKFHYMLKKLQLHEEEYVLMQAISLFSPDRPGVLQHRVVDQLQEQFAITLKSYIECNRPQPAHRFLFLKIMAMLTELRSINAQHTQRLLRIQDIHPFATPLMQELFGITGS
Chain of Nuclear receptor subfamily 1 group I member 2 (Rattus norvegicus) (Q9R1A7 whole entry, looked up): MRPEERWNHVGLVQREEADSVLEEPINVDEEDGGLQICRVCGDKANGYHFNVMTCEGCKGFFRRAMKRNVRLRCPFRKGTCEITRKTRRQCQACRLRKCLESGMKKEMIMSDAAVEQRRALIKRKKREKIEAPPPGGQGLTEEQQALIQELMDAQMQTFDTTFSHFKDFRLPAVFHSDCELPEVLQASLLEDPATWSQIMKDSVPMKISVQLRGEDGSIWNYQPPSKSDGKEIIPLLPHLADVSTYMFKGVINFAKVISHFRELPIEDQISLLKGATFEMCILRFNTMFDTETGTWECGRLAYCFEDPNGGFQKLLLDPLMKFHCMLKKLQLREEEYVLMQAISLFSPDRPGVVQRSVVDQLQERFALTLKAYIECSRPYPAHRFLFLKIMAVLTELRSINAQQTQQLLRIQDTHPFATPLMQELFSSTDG
Chain of Acetylcholinesterase (Homo sapiens) (P22303 whole entry, looked up): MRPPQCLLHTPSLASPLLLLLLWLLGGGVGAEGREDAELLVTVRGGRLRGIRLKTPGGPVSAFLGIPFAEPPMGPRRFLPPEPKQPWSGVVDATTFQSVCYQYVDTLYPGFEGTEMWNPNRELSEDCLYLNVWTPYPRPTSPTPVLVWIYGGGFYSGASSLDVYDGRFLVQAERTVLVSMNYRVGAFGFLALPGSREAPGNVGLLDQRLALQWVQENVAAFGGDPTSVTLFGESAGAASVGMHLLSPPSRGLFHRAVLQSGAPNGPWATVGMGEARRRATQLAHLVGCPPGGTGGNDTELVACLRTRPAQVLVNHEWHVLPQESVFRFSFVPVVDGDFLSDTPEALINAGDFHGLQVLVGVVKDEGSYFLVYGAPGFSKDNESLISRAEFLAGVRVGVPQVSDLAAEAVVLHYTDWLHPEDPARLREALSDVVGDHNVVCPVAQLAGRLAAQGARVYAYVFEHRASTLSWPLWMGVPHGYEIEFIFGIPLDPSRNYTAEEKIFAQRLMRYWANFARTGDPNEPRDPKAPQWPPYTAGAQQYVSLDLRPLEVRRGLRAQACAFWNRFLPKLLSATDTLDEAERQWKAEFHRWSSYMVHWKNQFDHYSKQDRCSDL

Row | SMILES | Potency [1] | Potency [2] | Potency [3] | Potency [4] | Potency [5] | Potency [6] | Potency [7] | outcome [8] | Potency [9] | Potency [10] | Potency [11] | Potency [12] | Potency [13] | Potency [14] | Potency [15] | Potency [16] | Potency [17] | Potency [18] | max activation [19] | Potency [20]
1 | COC(=O)C(Cl)C(=O)OC | inactive | inactive | inactive | inactive | inactive | inactive | inactive | inactive | inactive | inactive | inactive | inactive | inactive | inactive | inactive | inactive | inactive | – | – | –
2 | O=C(O)c1ccccc1C(=O)Nc1cccc2ccccc12 | inactive | inactive | inactive | inactive | inactive | inactive | inactive | inactive | inactive | inactive | inactive | inactive | inactive | inactive | 38.6 µM (active) | inactive | inactive | inactive | – | –
3 | CN1C(=O)NC(=O)C(C)(C2=CCCCC2)C1=O (stereo not given) | inactive | inactive | inactive | inactive | inactive | inactive | inactive | inactive | inactive | inactive | inactive | inactive | inactive | inactive | inactive | inactive | inactive | inactive | -1.51% (inactive) and -2.62% (inactive) | inactive
4 | CS/C(C)=N/OC(=O)N(C)SN(C)C(=O)O/N=C(\C)SC | inactive | inactive | inactive | inactive | inactive | inactive | inactive | inactive | inactive | – | inactive | – | inactive | inactive | – | 1.42 µM (active) | 5.03 µM (active) | – | – | –
5 | CCC(Cl)CCl (stereo not given) | inactive | inactive | inactive | inactive | inactive | inactive | inactive | inactive | inactive | inactive | inactive | inactive | inactive | inactive | inactive | inactive | inactive | inactive | – | –
6 | CCn1cc[n+](C)c1 | inactive | inactive and 15.3 µM (active) | inactive | inactive | inactive | inactive | inactive | inactive | – | inactive and 54.5 µM (active) | inactive | inactive | inactive | inactive | inactive and 48.6 µM (active) | – | – | – | – | –
7 | Clc1cc(Cl)c(Cl)c(Cl)c1 | inactive | inactive | inactive | inactive | inactive | inactive | inactive | inactive | – | inactive | inactive | inactive | inactive | inactive | inactive | inactive | inactive | – | – | –
8 | O=C(CBr)c1ccccc1 | inactive | inactive | inactive | inactive | inactive | inactive | inactive | inactive | inactive | inactive | inactive | – | inactive | inactive | inactive | inactive | inactive | inactive | – | –
9 | C[N+](C)(C)CCCl | inactive | inactive | inactive | inactive | inactive | inactive | inactive | inactive | inactive | inactive | inactive | inactive | inactive | inactive | – | inactive | inactive | inactive | – | –
10 | CC(Cl)C(C)Cl (stereo not given) | inactive | inactive | inactive | inactive | inactive | inactive | inactive | inactive | inactive | inactive | inactive | inactive | inactive | inactive | inactive | inactive | inactive | – | – | –
11 | C=CC(=O)OC | inactive | inactive | inactive | inactive | inactive | inactive | inactive | inactive | inactive | inactive | inactive | inactive | inactive | inactive | – | – | – | inactive | – | –
12 | C[C@@H]1CC[C@H]2[C@@H](C)C(=O)O[C@@H]3O[C@@]4(C)CC[C@@H]1[C@]32OO4 | inactive | inactive | inactive | inactive | inactive | inactive | inactive | inactive | inactive | inactive | inactive | 4.22 µM (active) | inactive | inactive | – | – | – | inactive | – | –
13 | Cc1ccc2ccccc2c1 | inactive | inactive | inactive | inactive | inactive | inactive | inactive | inactive | inactive | inactive | inactive | inactive | inactive | inactive | inactive | inactive | inactive | inactive | – | –
14 | CCOc1nc(F)cc2nc(S(=O)(=O)Nc3c(Cl)cccc3Cl)nn12 | inactive | inactive | inactive | inactive | inactive | inactive | inactive | inactive | inactive | inactive | inactive | inactive | inactive | – | inactive | inactive | inactive | – | – | –
15 | CC(=O)NC1CCSC1=O (stereo not given) | inactive | inactive | inactive | inactive | inactive | inactive | inactive | inactive | inactive | inactive | inactive | inactive | inactive | inactive | inactive | inactive | inactive | inactive | 10.8% (inactive) | inactive
16 | O=NN1CCCCCC1 | inactive | inactive | inactive | inactive | inactive | inactive | inactive | inactive | inactive | inactive | inactive | inactive | inactive | inactive | inactive | inactive | inactive | inactive | – | –

— PubChem BioAssay (Tox21)
